Compound activity deposited in PubChem by National Center for Advancing Translational Sciences (NCATS).
An excerpt weighted towards active compounds, which were near 20% of everything screened.
HCMV antiviral: inhibitors of human cytomegalovirus; activity change, negative = inhibition, % at 57.5 µM; AID 1259415; HFF cells, HCMV-luciferase reporter, 72 h; stronger effect = lower value; 410,000 tested, 4.5% active; in the data active means activity change below about -60%; inconclusive means no clear call, values can overlap the other calls; inactive means above about -39%
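Luciferase read-out from HCMV-luciferase-infected HFFs (MOI 1 PFU/cell) 72 h post infection at 37C; compounds added after 16 h cell attachment; activity normalized between buffer-only basal and Salinomycin (10uM) inhibitor controls.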
Shiga inhibitor: Shiga toxin inhibition; 290,000 tested, 9.2% active; inhibition, % at 38.7 µM; Vero cells, Shiga toxin protein synthesis inhibition reporter; AID 2315; in the data active means inhibition mostly above about 28%, no sharp cut-off; inactive means mostly below about 43%
Pf growth 96h: P. falciparum growth inhibition at 96 hours; AID 504834; Potency, µM (titrated, usually from 28.7 µM), most hits filed as inhibitors; P. falciparum luciferase reporter growth, 96 h; 320,000 tested, 6.9% active
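Luminescence readout: decreased luciferase signal marks inhibited growth of reporter-expressing P. falciparum in infected red cells (2% hematocrit, 0.05% parasitemia final), exposed to compound two generations (96 h, 37 C, 5% CO2).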
Cycloheximide cs: counter-screen for Shiga toxin inhibitors: cycloheximide protein synthesis inhibition | cell reporter, cycloheximide protein synthesis inhibition counterscreen | max response, % | 300,000 tested, 12% active | AID 2314; in the data active means max response mostly above about 13%, no sharp cut-off; inactive means mostly below about 14%; further: read at 38.3 µM for the half of the compounds with a filed dose
Pf growth 48h: P. falciparum growth inhibition at 48 hours (one generation); Potency, µM (highest dose often 28.7 µM), most hits filed as inhibitors; P. falciparum luciferase growth in erythrocytes, 48 h; 310,000 tested, 5.9% active; AID 504832
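Parasite viability was followed by luminescence of a genomically integrated firefly luciferase. Cultures held 0.1% parasitemia at 2% hematocrit (final), incubated under 5% CO2 at 37 C.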
Hits are given with their value; - = inactive; ? = inconclusive; . = no result given; ! = not confirmed by another sample; [ ] = another dose, or the depositor's remark. Unless noted, the call rests on the fitted dose curve; in most records, active means well fitted inhibition curve with a large enough effect; inconclusive means small, poorly fitted or top-dose-only effect, or another doubt; inactive means no such curve, though single readings can be large or run the other way.

SMILES	HCMV antiviral	Shiga inhibitor	Pf growth 96h	Cycloheximide cs	Pf growth 48h
CCCCOc1cccc(-c2cc(C(=O)NNC(=S)NCC)c3ccccc3n2)c1	-	-	11.7µM	27.6	.
CCOC(=O)[C@@H]1[C@H]2COc3cc(OC)ccc3[C@H]2N2C(=O)N(c3cccc(Cl)c3)C(=O)[C@]12C	.	-	?	-	?
O=C(Nc1ccc(C(=O)N2CCN(c3ccccc3)CC2)cc1)C1=CSCCO1	?	-	-	-	-
COc1ccc(-n2c(-c3ccc(Cl)cc3)c[n+]3c2CCc2ccccc2-3)cc1	-99	-	?	-	1.9µM
O=C(Cn1cnc2ccccc21)Nc1cc(C(F)(F)F)ccc1N1CCOCC1	-	-	4.1µM	-	4.7µM
O=C(NCCc1ccccc1)c1ccc(S(=O)(=O)N2CCCCC2)cc1	-	.	.	.	.
Cn1nc([N+](=O)[O-])nc1Oc1ccccc1N	-	-	-	-	.
CCCCCCn1c(SCC(=O)c2c(N)n(C)c(=O)n(C)c2=O)nc2ccccc21	?	-	0.928µM	-	.
CCc1nc2c(OCCOc3ccc(F)cc3)cccn2c1N(C)C(=O)c1ccco1	-	.	.	.	.
NS(=O)(=O)c1ccc(CNC(=S)NC2CCCC2)cc1	-	-	13µM	-	-
CC(C)CC(=O)NC(Nc1ccccc1F)C(Cl)(Cl)Cl (configuration not stated)	-	-	10.4µM	-	-
Cc1cc(C)nc(SCC(=O)Nc2ccnc3ccccc23)n1	-89	-	-	-	-[5.75 µM]
CCCCC(=O)Nc1nc(C)c(-c2csc(Nc3cc(OC)ccc3OC)n2)s1	-	-	?	-	1µM
COc1ccc([C@@H]2C=C(C(=O)O)O[C@H](OCCCCO)C2)cc1	-	-	-	-	-
O=C(CSc1nc2ncc(Cl)cc2[nH]1)N1CCOCC1	-	.	.	.	.
COC(=O)c1ccc(NC(=O)CC2C(=O)N(c3ccccc3)C(=O)N2Cc2ccc(F)cc2)cc1 (configuration not stated)	-	.	.	.	.
CC(C)NC(=O)C1CCN(C2CCN(C(=O)c3ccc4cccc(F)c4n3)CC2)CC1	-	-	-	-	-
CC(=O)NC1=NN(C(C)=O)C(c2ccc(C)cc2)S1 (configuration not stated)	-	-	?	-	-
Cc1ccc(C(=O)NC2=NCCS2)cc1	-	85.1	-	33.7	-
O=C(Nc1ccccc1)Nc1ccccc1Br	-	117.2	-	68.1	-
CC(=O)Nc1ccc(OCc2nnc(-c3ccccc3)o2)cc1	-	-	3.7µM	-	-
CCOc1ccc(CN(C(=O)c2cccs2)C2CCS(=O)(=O)C2)cc1 (configuration not stated)	-	-	-	-	-
COc1ccc2cc(C(=O)Nc3ccc(S(N)(=O)=O)cc3)sc(=O)c2c1OC	-	-	-	-	-
BrC(=C\c1ccccc1)/C=N/N1CCN(c2ccccn2)CC1	-	38.5	-	40.3	-
CCC1CN(C(=O)N2CCC(C(=O)NCc3cccc(OC)c3OC)CC2)c2cc(C)ccc2O1 (configuration not stated)	-	-	?	-	-
SMILES	HCMV antiviral	Shiga inhibitor	Pf growth 96h	Cycloheximide cs	Pf growth 48h
C=C1CC(C)OC(c2ccccc2OCC(O)CN2CCCCC2)C1 (configuration not stated)	-	-	-	-	15µM
O=C(COC(=O)c1c[nH]c2ccccc12)Nc1ccc([N+](=O)[O-])cc1	-	.	?	.	-
CCN(C(=O)c1cc2c(=O)[nH]c3ccc(C)cc3c2s1)c1ccc(OC)cc1	-	-	5.2µM	-	?
COc1ccc(OC)c(S(=O)(=O)Nc2ccc(O)c3ccccc23)c1	-	35	.	26	1.2µM
COc1ccc(NC(=S)N2CCCC2)cc1OC	-	-	-	-	-
CC1CCC2(CC1)NC(=O)N(CC(=O)Nc1sc3c(c1C(N)=O)CCC3)C2=O (configuration not stated)	-	-	-	-	-
CCN1CCN(c2ccc(S(=O)(=O)N3CCOCC3)cc2NC(=O)/C=C/c2ccc(OC)cc2OC)CC1	-	.	?	.	10.4µM
CCOC(=O)N1CCN(S(=O)(=O)c2ccc(C(=O)NNc3nc4cc(C)cc(C)c4s3)cc2)CC1	.	-	?	-	?
CCOc1ccc(NC(=O)c2ccc(NC(=O)c3ccc(NC(N)=O)cc3)cc2)cc1	-	.	.	.	.
CC(C)C(=O)Nc1cccc(NC(=S)NC(=O)c2ccc([N+](=O)[O-])cc2)c1	-	-	-	-	-
COc1ccc(C)cc1NS(=O)(=O)c1ccc2c(c1)oc(=O)n2C	-	.	-	-	-
O=C(CC1CCCCC1)NCCOc1ccccc1	-	50.2	-	9.7	-
O=C(NCc1cccnc1)c1cccc(OC2CCN(Cc3ccc(CO)o3)CC2)c1	-	-	-	-	-
Cc1ccc(OCC(=O)Nc2ccc3nc(Nc4cccc(Cl)c4)cc(C)c3c2)cc1	-	.	.	.	.
Fc1cccc(F)c1-c1nc(-c2ccncc2)no1	-	86	-	48	-
O=C(COc1ccccc1)NCCSc1ccccc1	-	-	?	14.0	-
Cc1sc2c(c1C)CN(Cc1ccncc1)CN2C(=O)c1ccco1	-	64	?	41	.
C/C(CC(=O)NCc1ccccc1Cl)=N/NC(=O)c1ccccn1	-	79	-	25	-
COc1cccc(OCCCn2cc(/C=C3/C(=N)N4C=C(C)SC4=NC3=O)c3ccccc32)c1	-	50.5	?	19.1	?
Cc1noc(-c2ccc(N3CCCCC3C)c([N+](=O)[O-])c2)n1 (configuration not stated)	-	.	.	.	.
CN1CCc2c(sc(NC(=O)CS(=O)(=O)c3ccccc3)c2C(N)=O)C1	-	.	-	.	-
Cc1ccsc1-c1ccnc(-n2cccc2)n1	-	52	-	22	-
CC1(C)NS(=O)(=O)Oc2ccccc21	?	-	-	-	-
CC1CCCCN1Cc1c(O)ccc2c(=O)c(-c3ccccc3)coc12 (configuration not stated)	-69!	-	-	-	-[0.00184 µM]
FC(F)Oc1ccc(NC(=S)NCc2cccnc2)cc1	-	-	-	-	?
SMILES	HCMV antiviral	Shiga inhibitor	Pf growth 96h	Cycloheximide cs	Pf growth 48h
CCN(CC(=O)Nc1ccc(NC(C)=O)cc1)C(=O)c1cccc2ccccc12	-	.	-	.	-
COc1ccc(NS(=O)(=O)c2c(C)cc(C)cc2C)cc1	-	-	-	-	-
O=C(O)c1cc(N2N=C(C(F)(F)F)/C(=C/C=C/c3ccco3)C2=O)ccc1Cl	-90	-	?	-	-
CN(C)/C=C/C(=O)c1ccc(N2CCN(c3ncc(C(F)(F)F)cc3Cl)CC2)cc1	-107.6	-	?	-	.
O=C(Nc1ccc2oc(-c3cccnc3)nc2c1)c1ccco1	-	-	-	36.2	-
O=C1NC(Cc2ccc(O)cc2)c2nc3ccc(Cl)cc3c(=O)n2-c2cc3ccccc3cc21 (configuration not stated)	-105.5	.	.	.	.
COc1cc2c(cc1NC(=O)COC(=O)Cn1cnc3ccccc31)oc1ccccc12	-	79.3	-	36.2	-
